Where “and” joins values, the source holds several entries; their conditions need not be identical. Equal entries are not always repeated. Hit rate of the full screen: of about 260,000 compounds, about 1,500 (0.58%) were called active. Not shown: some 5% with an inconclusive outcome. These entries were drawn from the full list. Potency and affinity values are given separately. Values without a mark were called inactive.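 The calls were made as follows: active = inhibition above a set limit at one or more doses, reproduced on every date tested; inconclusive = results disagree between test dates, or hit never tested in dose response; inactive = the rest.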
Target: Virion infectivity factor (Human immunodeficiency virus type 1 group M subtype B (isolate BH10)) + Virion infectivity factor (Human immunodeficiency virus type 1 group M subtype B (isolate BRU/LAI)) + Virion infectivity factor (Human immunodeficiency virus type 1 group M subtype B (isolate PCV12)) + Virion infectivity factor (Human immunodeficiency virus type 1 group M subtype B (isolate HXB2)) + DNA dC->dU-editing enzyme APOBEC-3G (Homo sapiens) (UniProt P69720+P69721+P69722+P69723+Q9HC16)
Test: HIV-1 Vif–A3G interaction blockers – biochemical, TR-FRET, GST-Vif 1-94, biotin-A3G peptide, dose response retest, primary screen (AID 1117319);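 also: Vif residues 1-94 fused to GST binding biotinylated APOBEC3G peptide 110-148; 0% = full assay without inhibitor and 100% = GST in place of GST-Vif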
Settings: TR-FRET GST-Vif / biotin-A3G peptide binding; hits give high values

First: OCCN(CCO)c1ccc2ccccc2c1
Second: Nc1ccc(C(=O)N(CCO)CCO)cc1
The inhibition of the first is higher: 9.83% for the first, 2.26% for the second.

Compared with `CN(CC(=O)Nc1ccc(F)cc1)C(=O)C1CCCC1`, `Cc1ccc(NC(=O)CN(C)C(=O)c2cccc(Br)c2)cc1` is higher in inhibition: -2.12% for the first, -1.1% for the second.

Compared with `O=C(Cn1c(=O)n(Cc2ccco2)c(=O)c2c3c(sc21)CCCC3)Nc1ccccc1`, `O=c1c2c3c(sc2n(CCN2CCCCC2)c(=O)n1Cc1ccco1)CCCCC3` is higher in inhibition: -1.14% for the first, 30.5% for the second.

Going from `FC(F)(F)c1cnc(Oc2ccc(-c3nnco3)cc2)c(Cl)c1` to `Clc1ccc(OCCCc2nc(-c3cccnc3)no2)c(Cl)c1`, the inhibition rises from -4.28% to 21.6%.

First: Oc1ccc(Br)cc1/C=N/n1c(COc2ccccc2)n[nH]c1=S
Second: COc1ccc(NC(=O)CN(C)C(=O)c2cccc(Oc3ccccc3)c2)cc1
The inhibition of the first is higher: 23.7% for the first, -4.86% for the second.

Compared with `Cc1ccc(S(=O)(=O)Cc2ccc(C(=O)NCc3cccs3)o2)cc1`, `O=C(NCC1CCCO1)c1ccc(CS(=O)(=O)c2ccc(Cl)cc2)o1` (configuration not stated) is lower in inhibition: 2.29% for the first, 0.48% for the second.

Compared with `CSc1ccccc1NC(=O)c1cccnc1`, `O=C(CNC(=O)c1cccc(-n2cccc2)c1)Nc1ccccc1Br` is higher in inhibition: -0.88% for the first, 4.99% for the second.

First: CCN=c1scc(C)n1/N=C/c1ccsc1
Second: CCN=c1scc(C)n1/N=C/c1cc(Br)c(O)c(OC)c1
The inhibition of the first is higher: 24.1% for the first, 10.6% for the second.

Compared with `CN=c1scc(C)n1/N=C/c1ccc(O)cc1O`, `CN=c1scc(C)n1/N=C/c1ccc(O)cc1` is lower in inhibition: 6.79% for the first, 3.18% for the second.

Going from `CN=c1scc(C)n1/N=C/c1cc(Br)c(O)c(Br)c1` to `C=C(C)CN=c1scc(C)n1/N=C/c1ccco1`, the inhibition falls from 27.7% to 7.84%.

Compared with `O=C(Oc1coc(CSc2ncccn2)cc1=O)c1cccc([N+](=O)[O-])c1`, `COc1ccc(C(Nc2ccccn2)c2oc(CO)cc(=O)c2O)cc1` (configuration not stated) is higher in inhibition: -1.78% for the first, 20.9% for the second.

Compared with `O=C(Cc1ccccc1[N+](=O)[O-])NCC(=O)c1ccc2c(c1)OCO2`, `Cc1ccc(CSCC(=O)NCc2ccc3c(c2)OCO3)cc1` is higher in inhibition: -9.24% for the first, 14.3% for the second.

First: CC(CCc1ccccc1)N(C)CC(O)c1cccc([N+](=O)[O-])c1 (configuration not stated)
Second: CN(CC(=O)Nc1ccccc1Cl)C(=O)c1cccc(-n2cccc2)c1
The inhibition of the first is lower: -11.1% for the first, -0.39% for the second.

Compared with `Nc1ccn([C@@H]2O[C@H](CNCc3cccc(OC4CCCC4)c3)[C@@H](O)[C@H]2O)c(=O)n1`, `COc1cc(Cl)c(C)cc1NC(=O)CN1C(=O)C2CCCCC2C1=O` (configuration not stated) is lower in inhibition: 3.81% for the first, -15.8% for the second.

Going from `COc1ccc([C@@H]2C[C@@H](c3ccccc3)Oc3cc(OC)cc(OC)c32)cc1` to `COc1ccc(NC(=O)CN(C)C(=O)c2ccc3ccccc3c2)cc1`, the inhibition rises from -2.19% to 7.66%.

First: N#Cc1c(N2CCN(c3ccc(F)cc3)CC2)nc(N)c2c(N)nc3c(c12)CC(=O)N3C1CC1
Second: COc1ccc(N2CCN(Cc3nc4c(c(=O)[nH]c(=O)n4C)n3CC(C)=O)CC2)cc1
The inhibition of the first is lower: 1.08% for the first, 8.98% for the second.

First: CC(C)c1ccc(-c2nc(N3CCCCC3)[nH]c(=O)c2C#N)cc1
Second: Cc1n[nH]c(=O)n1-c1ccc(C(C)C)cc1
The inhibition of the first is higher: -2.18% for the first, -7.48% for the second.

Going from `CN(CCC#N)C(=O)COC(=O)c1ccc(Cl)cc1O` to `O=C(CCCCn1ccc(=O)[nH]c1=O)Nc1ccc(O)c(C(=O)O)c1`, the inhibition falls from 6.5% to -11.5%.

Compared with `COc1ccc(-n2nnnc2-c2cnc3cc4c(cc3c2C)OCO4)cc1`, `COc1ccc2c(c1)C(=O)N(c1ccc(C)cc1)C(=O)C2` is lower in inhibition: 2.05% for the first, 1.47% for the second.

Compared with `O=C(Cn1c2c(c(-c3ccccc3Cl)cc1=O)CCC2)NCCCN1CCOCC1`, `CCCCNC(=O)Cn1c2c(c(-c3ccccc3Cl)cc1=O)CCC2` is lower in inhibition: 22.2% for the first, 11.2% for the second.

Compared with `CC(=O)c1ccc(NC(=S)N2CCCC(C(F)(F)F)C2)cc1` (configuration not stated), `CCOC(=O)N1CCN(CC(=O)Nc2ccc(OC)cc2)CC1` is higher in inhibition: -3.97% for the first, -0.76% for the second.

Going from `Cc1ccc(C2C3=C(CCCC3=O)Nc3[nH]c(=S)[nH]c(=O)c32)cc1` (configuration not stated) to `COC(=O)C1=C(C)Nc2[nH]c(=S)[nH]c(=O)c2C1c1ccc(O)cc1` (configuration not stated), the inhibition falls from 15.3% to -3.71%.

First: COc1ccc(Nc2ccc([N+](=O)[O-])cc2[N+](=O)[O-])cc1
Second: O=C(O)c1cccc2c1C(=O)c1cc([N+](=O)[O-])cc([N+](=O)[O-])c1-2
The inhibition of the first is lower: -7.01% for the first, 6.48% for the second.

First: O=C(NC(=O)c1ccccc1)NC1(C(F)(F)F)OCCO1
Second: O=C(NNC(=O)c1cccc(-n2cccc2)c1)c1ccccc1
The inhibition of the first is lower: -4.29% for the first, 7.05% for the second.

First: O=C(NCC1CCCO1)C(c1cccnc1)N(C(=O)Cc1cccs1)c1ccccc1 (configuration not stated)
Second: CN(c1ccccc1)S(=O)(=O)c1ccc(C(=O)NCC2CCCO2)cc1 (configuration not stated)
The inhibition of the first is higher: 28.6% for the first, 6.12% for the second.

Going from `Cc1ccc2c(c1)CC1(CN2C)C(=O)OC(C)(C)OC1=O` to `Cc1ccc2c(c1)n([O-])c1c([n+]2=O)CCCC1`, the inhibition falls from 24.2% to 1.62%.

Going from `CCOC(=O)C1=C(C)N(c2ccc(OCC)cc2)C(=O)/C1=C\c1ccco1` to `Cc1ccc(CC2S/C(=N/N=C/c3ccco3)NC2=O)cc1` (configuration not stated), the inhibition falls from 10.7% to 4.38%.

Compared with `O=C1NC(=O)C(=CC=Cc2ccccc2)S1`, `CC1=NN(c2ccccc2)C(=O)/C1=C/C=C/c1ccccc1` is higher in inhibition: 2.69% for the first, 5.22% for the second.

First: CCc1ccc(N2C(=O)C3ON(c4ccccc4)C(c4ccco4)C3C2=O)cc1 (configuration not stated)
Second: O=C(Nc1cccc2ccccc12)N1CCN(Cc2ccccc2)CC1
The inhibition of the first is lower: -3.31% for the first, 20.5% for the second.

Going from `CC(C)c1ccc(CN(C(=O)/C=C/c2ccco2)C2CCS(=O)(=O)C2)cc1` (configuration not stated) to `O=c1cc(CO)oc(C(Nc2ccccn2)c2ccc(C(F)(F)F)cc2)c1O` (configuration not stated), the inhibition falls from 30.9% to 10.8%.

Going from `COc1ccc2[nH]c(C(=O)Nc3cccc(C)n3)cc2c1` to `Cc1cccc(NC(=O)CNC(=O)c2ccc3nc[nH]c3c2)c1C`, the inhibition rises from -5.53% to 9.97%.

Compared with `CCOc1cc(C#N)ccc1OCC(=O)N1CCN(C(=O)c2cccs2)CC1`, `Cc1ccc(CC(=O)NNC(=O)c2cccs2)cc1C` is lower in inhibition: -1.5% for the first, -2.08% for the second.

First: Cc1cccc(C)c1OCC(=O)NCC1CCCO1 (configuration not stated)
Second: Cc1cccc(C)c1NC(=O)CN(C)C(=O)c1cccc(-n2cccc2)c1
The inhibition of the first is lower: -4.95% for the first, 9.97% for the second.

Compared with `CCOCCCNC(=O)/C=C1\Sc2ccccc2N(Cc2ccccc2F)C1=O`, `COCCN(C(=O)COC(=O)CCOc1ccccc1)c1c(N)n(Cc2ccccc2)c(=O)[nH]c1=O` is higher in inhibition: -8.36% for the first, 0.29% for the second.

First: CCOC(=O)c1ccccc1NS(=O)(=O)c1ccc(S(=O)(=O)N2CCCC2)cc1
Second: O=C(Nc1ccc(S(=O)(=O)N2CCCCC2)cc1)c1ccccc1Cl
The inhibition of the first is higher: 2.58% for the first, 0.17% for the second.

First: CN(CC(=O)Nc1cccc(F)c1)C(=O)c1cccc(N2C(=O)CCC2=O)c1
Second: Cc1ccc(C)c(NC(=O)CN(C)C(=O)c2cccc(N3C(=O)CCC3=O)c2)c1
The inhibition of the first is lower: -2.88% for the first, -0.71% for the second.

Going from `Cc1ccc(C)c(NC(=O)CN(C)C(=O)c2cccc(S(=O)(=O)N(C)C)c2)c1` to `CN(CC(=O)Nc1ccccc1C(F)(F)F)C(=O)c1cccc(-n2cccc2)c1`, the inhibition rises from 5.71% to 6.51%.

First: O=C(NNC(=O)c1cccc(-n2cccc2)c1)c1ccc(F)cc1
Second: CCN(CC(=O)Nc1ccc(NC(C)=O)cc1)C(=O)c1cccc(-n2cccc2)c1
The inhibition of the first is lower: 16% for the first, 16.2% for the second.

Compared with `CN(CC(=O)Nc1cccc(F)c1)C(=O)c1ccc(C(=O)c2ccccc2)cc1`, `CCN(CC(=O)Nc1c(F)cccc1F)C(=O)c1cccc(-n2cnnn2)c1` is lower in inhibition: 0.25% for the first, -3.65% for the second.

Going from `Cc1ccsc1-c1nc(CN(C)C(C2CC2)C2CC2)c(C)o1` to `COc1cc2c(cc1OC)CN(Cc1nc3ccsc3c(=O)[nH]1)CC2`, the inhibition rises from 4.23% to 7.56%.

Compared with `Cc1ccc(SCC(=O)Nc2ccc(N3CCOCC3)cc2)cc1C`, `Cc1ccc(C(CC(=O)N2CCCCC2)c2ccccc2)c(O)c1C` (configuration not stated) is higher in inhibition: -8.83% for the first, -1.48% for the second.

First: COc1ccc(NC(=O)NNS(=O)(=O)c2ccc(OC)c(OC)c2)c(OC)c1
Second: COc1cc2c(cc1OC)CN(C(=O)c1cccc(S(=O)(=O)N3CCc4ccccc43)c1)CC2
The inhibition of the first is lower: 5.71% for the first, 8.84% for the second.

Compared with `O=C(CCNS(=O)(=O)c1ccc(F)cc1)N1CCN(c2ncccn2)CC1`, `COC(=O)CSc1nnc(-c2ccccn2)n1N` is higher in inhibition: -6.24% for the first, -2.48% for the second.

Compared with `Cc1oc2cc3oc(=O)c(CCC(=O)NCCC(=O)O)c(C)c3cc2c1C`, `COc1ccc(NC(=O)CSc2ncnc3c2cnn3Cc2ccccc2)cc1OC` is higher in inhibition: 2.04% for the first, 23.2% for the second.

Compared with `COc1ccc(C2c3ccsc3CCN2C(=O)NC(C)(C)C)cc1` (configuration not stated), `O=[n+]1cc(-c2ccc(Br)cc2)n([O-])c2c1CCC2` is higher in inhibition: -4.12% for the first, 3.02% for the second.

Compared with `O=[n+]1c2c(n([O-])c3cc(F)c(N4CCCC4)cc31)CCC2`, `O=[n+]1c2c(n([O-])c3cc(F)ccc31)CCCC2` is lower in inhibition: 25.7% for the first, 11.7% for the second.

Going from `O=[n+]1c2c(n([O-])c3cc(Br)ccc31)CCCC2` to `CCOc1ccc2c(c1)n([O-])c1c([n+]2=O)CCCC1`, the inhibition falls from 30% to 23.4%.

First: O=[n+]1c2c(n([O-])c3c1CCCC3)CCCC2
Second: O=[n+]1c2c(n([O-])c3ccccc31)CCCC2
The inhibition of the first is lower: 3.36% for the first, 9.07% for the second.

For `Cc1ccc(N2C(=O)c3n[nH]c(C)c3C2c2ccco2)cc1` (configuration not stated), the inhibition was -7.3% and 4.08%.
